Data from PubChem BioAssay AID504326 (The Scripps Research Institute Molecular Screening Center, 2011).
The campaign covered roughly 340,000 compounds. About 990 (0.29%) were called active. Rule as the data show it: active = activation above about 18%; inactive = the rest. What follows is part of a selection rich in actives, with near analogues and random picks from the rest.

Molecular target: Mu-type opioid receptor (Homo sapiens) + Delta-type opioid receptor (Homo sapiens) (UniProt P35372+P41143)
Sequence (P35372 whole entry, looked up): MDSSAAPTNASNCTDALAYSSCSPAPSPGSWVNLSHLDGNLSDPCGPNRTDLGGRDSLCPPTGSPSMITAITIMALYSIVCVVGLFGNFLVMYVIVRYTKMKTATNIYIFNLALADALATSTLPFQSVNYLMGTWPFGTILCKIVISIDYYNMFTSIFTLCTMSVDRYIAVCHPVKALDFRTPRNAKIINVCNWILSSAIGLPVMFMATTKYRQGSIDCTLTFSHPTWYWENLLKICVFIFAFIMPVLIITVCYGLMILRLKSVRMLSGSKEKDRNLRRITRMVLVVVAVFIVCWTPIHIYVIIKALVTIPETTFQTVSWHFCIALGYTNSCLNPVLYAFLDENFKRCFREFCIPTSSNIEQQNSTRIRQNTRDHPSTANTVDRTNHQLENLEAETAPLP
Sequence (P41143 whole entry, looked up): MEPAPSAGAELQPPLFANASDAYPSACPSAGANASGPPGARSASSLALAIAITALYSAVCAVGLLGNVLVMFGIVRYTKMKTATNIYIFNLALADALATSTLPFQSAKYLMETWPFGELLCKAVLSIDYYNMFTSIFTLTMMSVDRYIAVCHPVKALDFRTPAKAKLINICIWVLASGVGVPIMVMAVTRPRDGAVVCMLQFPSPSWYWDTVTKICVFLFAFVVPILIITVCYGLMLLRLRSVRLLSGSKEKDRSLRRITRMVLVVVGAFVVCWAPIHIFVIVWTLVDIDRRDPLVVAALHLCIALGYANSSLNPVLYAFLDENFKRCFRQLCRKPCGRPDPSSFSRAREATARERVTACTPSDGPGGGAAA
Assay: inducers of mu-delta opioid receptor heterodimers – cell-based, luminescence, primary screen (AID 504326);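 also: 0% = vehicle-treated cells and 100% = reference agonist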
Conditions: cells, OPRM1-OPRD1 heterodimerization, at 9.3 µM, active compounds read high

Structure (SMILES)	activation
COc1cc2nc(N3CCN(C(=O)[C@@H]4CCCO4)CC3)nc(N)c2cc1OC	-0.16% (inactive)
CCOC(=O)C1(Cc2ccc(Cl)cc2)CCN(C(C)CCn2cccn2)CC1 (stereo not given)	0.28% (inactive)
Cn1c(O)c(C=NCCCC(=O)O)c(=O)n(C)c1=O	-1.29% (inactive)
CCCCC(=O)N/N=C/c1c(O)n(CC)c(=S)n(CC)c1=O	0.54% (inactive)
c1cc2c(cc1C1OCC3C(c4ccc5c(c4)OCO5)OCC13)OCO2 (stereo not given)	1.03% (inactive)
CC(=O)OC1C2(CC3N4C(=O)C5(CO)SSC4(CC31O)C(=O)N5C)OC(C)C(C)(C)C2=O (stereo not given)	-23.2% (inactive)
NC(=O)Cn1cc(C(=O)c2ccccc2F)c2ccccc21	-3.05% (inactive)
COC1C(O)C(C)OC(OC2CCC3(C=O)C(CCC4C3CCC3(C)C(C5=CC(=O)OC5)CCC43O)C2)C1O (stereo not given)	82.9% (active)
COc1ccc(C2NCc3ccc4c(c3-n3cccc32)OCO4)cc1OC (stereo not given)	-3.63% (inactive)
c1ccc2sc(C3CCCNC3)nc2c1 (stereo not given)	-2.28% (inactive)
CCOC(=O)C1(CCc2ccccc2)CCN(Cc2ccco2)CC1	23.8% (active)
C[C@]12CCC3C(CC[C@H]4C[C@@H](O)CC[C@]34C)C1C[C@@H](O)[C@H]2O (stereo not given in full)	-2.9% (inactive)
CCOP(=O)(OCC)C(NC(=O)NC)C(N)=O (stereo not given)	-3.11% (inactive)
CC1(C)C(c2ccccc2)=NC(c2cccnc2)=[N+]1[O-]	-4.09% (inactive)
O=C1NC(=O)C(CCOc2ccccc2)(CCc2ccccc2)C(=O)N1	-1.87% (inactive)
C[C@]12CC[C@H](O)C[C@H]1CC[C@@H]1C2CC[C@]2(C)[C@@H](C3=CC(=O)OC3)[C@@H](O)C[C@]12O (stereo not given in full)	62.4% (active)
CCC1(C)CC(CCNCc2ccc(N(C)C)cc2)(c2ccc(F)cc2)CCO1 (stereo not given)	125% (active)
CCOC(=O)C1(c2ccccc2)CCN(CC(O)c2ccc(NC(C)=O)cc2)CC1 (stereo not given)	3.27% (inactive)
COC(=O)C1=C(c2c(C)noc2C)C[C@@H]2CC[C@H]1N2C(=O)NCc1ccc2c(c1)OCO2	-2.32% (inactive)
C[C@]12CCC3C(CC[C@H]4C[C@@H](O)CC[C@]34C)C1CC[C@@H]2O (stereo not given in full)	-1.31% (inactive)
